Screen size: about 220,000 compounds; about 910 (0.41%) were called active. The sample holds actives, similar compounds and a random draw of the others, so the mix is not that of the screen.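 The calls were made as follows: active = primary inhibition above the hit cutoff, then over 50% inhibition at one or more dose response concentrations (cut at about 23% in these data, passing the limit was not always enough); inconclusive = conflicting primary data, or primary hits not chosen for dose response; inactive = low primary inhibition, or under 50% at every dose.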 Measured potencies and affinities stand elsewhere.

This assay deals with Aminopeptidase N (Plasmodium falciparum (isolate 3D7)) (UniProt O96935). Put plainly: malaria alanyl aminopeptidase activity blockers – biochemical, fluorogenic H-Leu-NHMec substrate, 1536-well (AID 1445).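 Also: plate controls were DMSO full reaction for no effect and no enzyme background for full effect.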 As to conditions: recombinant M1AAP, H-Leu-NHMec fluorogenic kinetic assay; at 30 µM, active compounds read high unless noted.
Sequence of Aminopeptidase N (Plasmodium falciparum (isolate 3D7)) (O96935 whole entry, looked up): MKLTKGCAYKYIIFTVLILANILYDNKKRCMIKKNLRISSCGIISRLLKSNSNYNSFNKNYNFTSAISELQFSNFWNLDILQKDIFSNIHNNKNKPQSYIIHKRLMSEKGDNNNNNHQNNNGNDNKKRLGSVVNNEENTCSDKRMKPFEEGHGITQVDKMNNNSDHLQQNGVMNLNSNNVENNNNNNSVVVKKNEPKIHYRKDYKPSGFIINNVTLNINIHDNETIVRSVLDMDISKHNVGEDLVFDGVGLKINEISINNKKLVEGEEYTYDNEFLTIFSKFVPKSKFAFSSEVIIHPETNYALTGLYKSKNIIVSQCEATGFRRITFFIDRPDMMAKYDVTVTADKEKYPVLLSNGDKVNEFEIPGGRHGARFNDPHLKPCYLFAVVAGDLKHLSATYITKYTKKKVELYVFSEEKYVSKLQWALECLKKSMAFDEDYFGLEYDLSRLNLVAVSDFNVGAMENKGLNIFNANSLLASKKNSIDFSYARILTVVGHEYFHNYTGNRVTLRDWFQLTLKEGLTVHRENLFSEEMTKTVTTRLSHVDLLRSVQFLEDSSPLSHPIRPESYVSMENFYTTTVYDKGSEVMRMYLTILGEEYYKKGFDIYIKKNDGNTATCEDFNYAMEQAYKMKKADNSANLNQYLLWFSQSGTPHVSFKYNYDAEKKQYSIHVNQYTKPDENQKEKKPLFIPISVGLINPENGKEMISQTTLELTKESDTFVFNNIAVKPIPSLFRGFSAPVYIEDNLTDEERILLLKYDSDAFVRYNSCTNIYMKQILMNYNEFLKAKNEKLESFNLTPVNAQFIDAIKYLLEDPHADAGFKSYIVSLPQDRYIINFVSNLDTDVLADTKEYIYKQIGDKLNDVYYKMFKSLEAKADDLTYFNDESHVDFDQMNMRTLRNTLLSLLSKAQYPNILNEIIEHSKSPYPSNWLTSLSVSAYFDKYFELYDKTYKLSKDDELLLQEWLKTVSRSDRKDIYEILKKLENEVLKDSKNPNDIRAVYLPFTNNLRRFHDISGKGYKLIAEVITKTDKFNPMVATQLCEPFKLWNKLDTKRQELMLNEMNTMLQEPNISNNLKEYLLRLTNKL
`COc1ccc(-n2c(NC(=O)c3ccco3)c(C#N)c3nc4ccccc4nc32)cc1`: the inhibition was 3.92% (inactive).
The value for `Cc1nnc(SCC(=O)N2CCN(C(=O)c3ccco3)CC2)n1-c1ccccc1` was -1.57% (inactive).
The value for `CCOC(=O)Cc1csc(NS(=O)(=O)c2ccc3c4c(cccc24)C(=O)N3CC)n1` was 23.4% (active); that for `O=C(Nc1ccc(S(=O)(=O)NCc2ccco2)cc1)c1ccncc1` was 6.85% (inactive).
The value for `CCCc1c(C(=O)NNc2cc(C(F)(F)F)ccc2Cl)cnn1-c1ccccc1` was -1.62% (inactive); that for `Cc1ccccc1CS(=O)(=O)c1cn(CC(=O)N2CCC(C)CC2)c2ccccc12` was 9.75% (inactive); that for `CCOc1ccc(C(=O)N/N=C/c2ccc(-c3ccc(S(=O)(=O)Nc4ncccn4)cc3)o2)cc1` was 55.9% (active).
On to `Cn1c(CSc2nc3ccccc3n2C)nc2ccccc21`, for which the inhibition was -4.15% (inactive).
The value for `O=C(O)CCC(=O)N(Cc1cccnc1)Cc1cccc(F)c1` was 6.62% (inactive); that for `CCOC(=O)N1CCN(C(=O)CN2C(=O)COc3ccc(C(C)(C)C)cc32)CC1` was 2.47% (inactive).
With `O=C(O)CC/C(=C\c1cccc(NC(=O)c2ccccc2Cl)c1)c1nc2ccccc2s1`, the inhibition is 18% (inactive).
The result for `Nc1c(N(CCO)C(=O)C2CCCCC2)c(=O)[nH]c(=O)n1Cc1ccccc1` reads 3.34% (inactive).
The result for `CCCc1nnc(NC(=O)CN2CCN(C)CC2)s1` reads 5.59% (inactive); that for `COc1ccccc1NC(=O)c1ccc(-n2cncn2)nc1`, 18.8% (inactive); that for `Cc1ccc(-c2cc3ncc(C#N)c(N)n3n2)cc1`, 6.77% (inactive).
The value for `COc1ccc(/C=N/NC(=O)CSCC(=O)Nc2ccccc2)cc1` was 0.01% (inactive); that for `COC(=O)n1c(=O)oc2ccccc21` was 6.55% (inactive).
Regarding `Cc1[nH][nH]c(=O)c1C(c1ccc([N+](=O)[O-])cc1)c1c(C)[nH][nH]c1=O`, the inhibition was -16.2% (inactive).
The value for `CC(C)=CC(=O)NCCc1ccccc1` was 0.11% (inactive); that for `C=CCNC(=O)c1ccc([N+](=O)[O-])c(Cl)c1` was 1.78% (inactive); that for `Cc1ncc(CO)c(/C=N/NC(=O)c2ccc(O)cc2)c1O` was 7.46% (inactive).
The value for `COc1ccc(NS(=O)(=O)c2cccc(Cl)c2)cc1S(=O)(=O)N1CCCCC1` was 1.83% (inactive).
The result for `c1ccc(SCc2nc(-c3cccnc3)no2)cc1` reads 2.83% (inactive).
Regarding `CCOc1ccc(C(=O)NC2CCN(C(=S)NCc3ccco3)CC2)cc1`, the inhibition is 11.3% (inactive).
The value for `C=CCn1c(N)cc(=O)nc1SC(C)C(=O)Nc1cccc2ccccc12` (stereo not drawn) was 14% (inactive); that for `COc1cc(C)c(S(=O)(=O)NC2CC(C)(C)NC(C)(C)C2)cc1C` was -4.25% (inactive).
The result for `CC(=O)NN1C(=O)/C(=C\c2ccccc2)SC1=S` reads 12.8% (inactive); that for `COc1cc(OC)c(-c2c3cc(O)c(=O)cc-3oc3cc(O)c(O)cc23)cc1OC`, 22.9% (inactive).
The value for `Cc1noc(NS(=O)(=O)c2ccc(NC(=O)c3ccc(OC(C)C)cc3)cc2)c1C` was 4.64% (inactive).
Take `OC1CCN(c2ncnc3c2nnn3Cc2c(F)cccc2Cl)CC1`: the inhibition was -1.3% (inactive).
As for `O=C(NC1CCN(C(=S)NCCc2ccccc2)CC1)C1CCCCC1`, the inhibition was -6.9% (inactive).
Take `C=CCNC(=S)Nc1ccc(C(N)=O)cc1`: the inhibition was 4.91% (inactive).
The result for `O=S(=O)(NCc1ccccn1)c1cccc2nsnc12` reads 3.36% (inactive).
The result for `Cc1ccc(Oc2cc(NC(=O)CCCn3nc([N+](=O)[O-])c(Cl)c3C)cc([N+](=O)[O-])c2)cc1` reads 2.94% (inactive).
As to `CCn1c(Cc2ccc(OC)cc2)nnc1SCC(=O)NC1CCCCC1`, the inhibition was 5.01% (inactive).
The result for `COc1cc(O)c(C(CCN2CCCC(C)C2)c2ccc(N(C)C)cc2)c(OC)c1` (stereo not drawn) reads 12.5% (inactive); that for `O=C(Nc1ccc(OCC(F)(F)C(F)F)cc1)c1ccncc1`, 3.56% (inactive); that for `O=C(COc1ccccc1)NNC(=O)COc1ccc([N+](=O)[O-])cc1`, 0.69% (inactive).
The value for `CC1Cc2cc(/C(O)=C3\C(=O)C(=O)N(CCN(C)C)C3c3ccccc3F)ccc2O1` (stereo not drawn) was -2.37% (inactive).
The value for `COc1c(O)cc2oc(-c3ccc(O)cc3)cc(=O)c2c1O` was 17.2% (inactive); that for `COCC(=O)Nc1cc(C(=O)NCCc2ccccc2)ccc1Cl` was -6.24% (inactive); that for `Cc1ccc(Cl)cc1NC(=O)COC(=O)C1CC1` was -9.09% (inactive).
With `Nc1nc(COc2ccc3ccccc3c2)cs1`, the inhibition was -0.25% (inactive).
In the case of `COc1ccccc1NC(=O)Cc1noc(CSc2nnc(C)n2C)n1`, the inhibition is -2.44% (inactive).
In the case of `O=C(CN1C(=O)S/C(=C\c2ccccc2)C1=O)NNC(=O)c1ccccc1O`, the inhibition is 6.38% (inactive).
`O=S(=O)(Nc1nccs1)c1cc(Cl)ccc1Cl`: the inhibition was 25.8% (active).
Take `Cc1cc(C)nc(NS(=O)(=O)c2ccc(N3C(=O)c4ccccc4C3=O)cc2)n1`: the inhibition is 0.35% (inactive).
Regarding `Cn1c(=O)c2c(nc(NCc3ccccc3)n2CC(=O)NCc2ccccc2)n(C)c1=O`, the inhibition was -6.75% (inactive).
As for `COc1cc(/C=C(\C#N)c2nc3ccccc3[nH]2)ccc1OC(=O)c1ccco1`, the inhibition was 7.39% (inactive).
With `CCOC(=O)c1ccc(N2C(=O)C(O)=C(C(C)=O)C2c2ccc(O)c(OC)c2)cc1` (stereo not drawn), the inhibition was 11% (inactive).
The result for `Cc1ccc(CNC(=O)C2CCCN(S(=O)(=O)c3cccnc3)C2)cc1` (stereo not drawn) reads 13% (inactive).
The value for `Cc1ccc(-n2nnnc2SCC(=O)Nc2ccccc2-c2ccccc2)cc1C` was -2.36% (inactive).
The result for `Cc1cc(NC(=O)CSCC(=O)N(c2ccc(F)cc2)C(C(=O)NC2CCCCC2)c2ccc(O)c(O)c2)no1` (stereo not drawn) reads 8.19% (inactive); that for `CCn1c(SCC(=O)NCC2CCCO2)nnc1-c1ccccc1` (stereo not drawn), 1.77% (inactive).
Take `C/C(Cn1cnc([N+](=O)[O-])n1)=N\NC(=O)c1ccccc1`: the inhibition is 15.8% (inactive).
The result for `Cc1ccccc1C(=O)NC1CCN(CC(=O)Nc2ccc3c(c2)OCCO3)CC1` reads -1.09% (inactive); that for `O=C(NCc1ccccc1)C1CCCN(S(=O)(=O)c2cccc3nonc23)C1` (stereo not drawn), 34.1% (inactive).
The value for `COc1ccc(/C=C/C(=O)NC(=S)Nc2ccc(S(N)(=O)=O)cc2)cc1` was 9.42% (inactive); that for `Brc1ccc(C2Nc3cccc4cccc(c34)N2)s1` was 1.05% (inactive); that for `O=C(O)CN1C(=O)/C(=C\c2cn(CC(=O)N3CCOCC3)c3ccccc23)SC1=S` was 21.1% (inactive).
The result for `C=CCN1C(=O)/C(=c2\sc3nc(=O)c(Cc4ccc(OC)c(OC)c4)nn3c2=O)c2ccccc21` reads 11.6% (inactive); that for `Cc1nn(-c2ccccc2)c(Cl)c1C(=O)N(C)c1nc(-c2ccc(F)cc2)cs1`, -3.58% (inactive).
As for `O=C(CSc1nc2ccccc2s1)NCCOc1ccc(Cl)cc1`, the inhibition was -0.05% (inactive).
`CC(C)CC(N=Cc1c(O)c2ccccc2oc1=O)C(=O)O` (stereo not drawn): the inhibition was 16.5% (inactive).
`Fc1ccc(NC(=S)NC23CN4CN(CN(C4)C2)C3)cc1`: the inhibition was 6.25% (inactive).
The result for `O=C(CN1CCC(NC(=O)c2ccccc2Cl)CC1)NCc1ccco1` reads 12.1% (inactive).
For the compound `CCc1ccc(C(=O)CN2C(=O)NC(C)(CCc3ccccc3)C2=O)cc1` (stereo not drawn), the inhibition is 0.01% (inactive).
The value for `O=c1[nH]c2ccc(Cl)cc2c(-c2ccccc2)c1SC(=S)N1CCOCC1` was 44% (inactive); that for `CCOc1ccc(C2c3c(oc4ccccc4c3=O)C(=O)N2CCCN2CCOCC2)cc1` (stereo not drawn) was 2.52% (inactive).
The result for `COc1ccc(NC(=O)c2cnc(C)cn2)c2ncccc12` reads 1.63% (inactive); that for `O=C(NC1CCCCC1)c1ccc(CNc2ccccc2)o1`, 3.72% (inactive); that for `CC(=O)c1sc(-c2ccc(F)cc2)cc1NS(=O)(=O)c1ccc(C)cc1`, 0.65% (inactive).
The result for `Cn1c(N)c(C(=O)COC(=O)C2=COCCO2)c(=O)n(C)c1=O` reads 3.8% (inactive); that for `Cc1ccc(-c2cc(C(=O)O)c3ccccc3n2)c(C)c1`, 3.63% (inactive); that for `Cc1onc(-c2c(F)cccc2Cl)c1C(=O)Nc1ccc(S(=O)(=O)Nc2ncccn2)cc1`, 13.8% (inactive).
As to `Cc1ccc2nc(-c3ccc(NC(=O)CSCC(=O)O)cc3)sc2c1`, the inhibition was 7.29% (inactive).
The value for `COC(=O)COc1ccc(=O)n(-c2ccccc2)n1` was 2.11% (inactive); that for `CC(C)CCNC(=O)CN(Cc1ccc2c(c1)OCO2)C(=O)Cn1nnc(-c2cccs2)n1` was 24.4% (active).
For the compound `COc1ccc2cc(CN(C(=O)Nc3ccccc3)C3CCCC3)c(=O)[nH]c2c1`, the inhibition was 10.9% (inactive).
The value for `N#Cc1c(N)sc(=S)c2c1CCCCC2` was 23.8% (active); that for `O=C(O)COc1c(-c2ccco2)oc2ccccc2c1=O` was 9.28% (inactive); that for `Cc1ccc(OCc2nc(-c3ccccn3)n[nH]2)cc1` was -24.5% (inactive).
The result for `Cc1nc2ccccc2c2oc(C(=O)N3CCC(N4CCCCC4)CC3)cc12` reads -1.44% (inactive); that for `COCC(=O)N(Cc1ccccc1)c1ccccn1`, 17.1% (inactive).
The result for `CCOc1cccc2cc(C(=O)Nc3ccccc3-c3ccccc3)c(=O)oc12` reads 1.66% (inactive); that for `CC1CN(Cc2c(O)ccc3c2oc(=O)c2ccccc23)CC(C)O1` (stereo not drawn), 4.75% (inactive); that for `CC1CCCCN1C(=O)c1cc(-c2ccc(Cl)c(Cl)c2)on1` (stereo not drawn), -16.2% (inactive).
Turning to `COc1ccc(NC(=O)CSc2nnc(-c3ccccc3C)n2C)cc1`, the inhibition is 27.4% (active).
The value for `O=C(N/N=C(\CC(=O)c1cccs1)C(F)(F)F)c1cccnc1` was 22.1% (inactive); that for `CCc1nnc(NS(=O)(=O)c2ccc(NC(=S)NC(=O)c3ccc(Br)cc3)cc2)s1` was 21.6% (inactive); that for `CCOC(=O)c1c(-c2ccc(F)cc2)csc1NC(=O)c1c(-c2ccccc2)noc1C` was 0.4% (inactive).
The value for `CCOC(=O)c1cnc(Nc2nc3ccccc3o2)nc1C` was 0.38% (inactive); that for `O=C(NCc1cccs1)C1CCCN(S(=O)(=O)c2ccc3c(c2)OCO3)C1` (stereo not drawn) was 8.66% (inactive).

Source of the values: PubChem BioAssay AID1445 (SRMLSC, 2008).
